KB-V1 MDR tox: qHTS assay for MDR1-selective chemotherapeutics: Primary screen using the drug-selected MDR subline cells KB-V1; Potency, µM (series often up to 46.1 µM), hits mostly cytotoxic; KB-V1 MDR cells viability, CellTiter-Glo, 72 h; 400,000 compounds, 3.4% hits; further: on the % scale 0 is the no-effect control and ±100 the full control effect; nearly all actives have a fitted effect of over 60% in size
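Drug-selected KB-V1 cells, grown in DMEM lacking phenol red with 10% FBS, receive compound titrations; after three days at 37 degrees C, surviving cell ATP is quantified by CellTiter-Glo luminescence and responses normalized and curve-fitted.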
KB-3-1 tox: qHTS assay for MDR1-selective chemotherapeutics: Primary screen using the parental adenocarcinoma cell KB-3-1; KB-3-1 viability, CellTiter-Glo ATP luminescence, 72 h; Potency, µM (top dose mostly 46.1 µM), most hits filed as cytotoxic; 400,000 compounds, 1.4% hits; AID 1347075, 2019; further: on the % scale 0 is the no-effect control and ±100 the full control effect; nearly all actives have a fitted effect of over 60% in size
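KB-3-1 cells, DMEM (no phenol red) + 10% FBS; compound by pin transfer, 72 h, 37 °C. Readout: CellTiter-Glo luminescence after 10 min. Data normalized, curve-fitted.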
MCF10A rereplic: A quantitative high throughput screen for small molecules that induce DNA re-replication in MCF 10a normal breast cells | MCF 10A DNA re-replication, Hoechst nuclear intensity, 48 h | AID 624296, 2012 | Potency, µM (series often up to 46.1 µM), for inactives: at the top dose activity, positive = re-replication, hits mostly activators | 350,000 compounds, 2.9% hits; further: % of control where 0% means no effect; nearly all actives have a fitted effect of over 50% in size
ELG1 DNA repair: qHTS screen for small molecules that inhibit ELG1-dependent DNA repair in human embryonic kidney (HEK293T) cells expressing luciferase-tagged ELG1 | HEK293T ELG1-luciferase reporter, luminescence, 16 h; DNA damage induced by 5-fluorouridine | Potency, µM (highest dose often 46.1 µM), inactives show top-dose activity change, negative = inhibition, most hits filed as inhibitors | 330,000 compounds, 2.3% hits; further: on the % scale 0 is the no-effect control and ±100 the full control effect; nearly all actives have a fitted effect of over 55% in size
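Cells (2,000 per well) received 5-fluorouridine plus test compound or DMSO and were incubated 16 hr at 37 °C, 5% CO2. Luciferase activity was read by luminescence 30 min after ONE-Glo addition; signal suppression marked inhibition of damage-induced ELG1 function.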
SW480 rereplic: A quantitative high throughput screen for small molecules that induce DNA re-replication in SW480 colon adenocarcinoma cells | SW480 DNA re-replication, Hoechst DNA content imaging, 48 h | Potency, µM (top dose mostly 46.1 µM), for inactives: top-dose re-replication activation, most hits filed as activators | 340,000 compounds, 1.8% hits | AID 624297, 2012; further: % of control where 0% means no effect; nearly all actives have a fitted effect of over 55% in size
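Treated cells incubate 48 hr (37 C, 5% CO2), are stained 40 min with Hoechst, and nuclear fluorescence is enumerated; a rise in nuclei with high DNA signal marks re-replication.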
Starred values were filed as active, the others as inactive; ! = not active in a repeat; [ ] = dose if it differs, or a comment. Only some compounds are listed: those with a hit (about 8.1% of all), similar ones and a draw of the others. The call rests on the fitted dose curve; in most records, active means well fitted curve in the direction sought with a large enough effect; inconclusive means small, poorly fitted or top-dose-only effect, or another doubt; inactive means no such curve, though single readings can be large; an effect the other way counts as inactive or inconclusive. Potency means the concentration at half of the fitted maximal effect.

For COc1ccc(OC)c(NC(=O)CSc2ncnc3c2cnn3-c2ccccc2Cl)c1 the results were KB-V1 MDR tox inconclusive, KB-3-1 tox inconclusive, MCF10A rereplic inconclusive, ELG1 DNA repair 9.2µM* and SW480 rereplic 4%.
For COc1cc(C(=O)O/N=C2/C=CC(=O)C(C)=C2C)cc(OC)c1OC the results were KB-V1 MDR tox inconclusive, KB-3-1 tox inconclusive, MCF10A rereplic 23µM*, ELG1 DNA repair -2% and SW480 rereplic 16µM*.
Cn1c(=NC(=O)c2ccco2)sc2ccccc21 was read as KB-V1 MDR tox 16µM*, KB-3-1 tox inconclusive, MCF10A rereplic 0%, ELG1 DNA repair inconclusive and SW480 rereplic -2%.
For Cc1ccc(S(=O)(=O)N2CCC(C(=O)OC(C)C(=O)N3CCOCC3)CC2)cc1 (stereo unspecified) the results were KB-V1 MDR tox inactive, KB-3-1 tox inactive, MCF10A rereplic 22%, ELG1 DNA repair inconclusive and SW480 rereplic -3%.
`NNC(=O)/C(=N/Nc1ccccc1)S(=O)(=O)c1ccc(Cl)cc1` gave KB-V1 MDR tox inactive, KB-3-1 tox 18µM*, MCF10A rereplic inconclusive, ELG1 DNA repair -22% and SW480 rereplic inconclusive.
`O=C(c1cccc(Cl)c1)N1CCN(Cc2ccc3c(c2)OCO3)CC1` gave KB-V1 MDR tox inactive, KB-3-1 tox inactive, MCF10A rereplic -5%, ELG1 DNA repair inconclusive and SW480 rereplic -4%.
C=CCNC(=S)N/N=C/c1cn(C)c2ccccc12 was read as KB-V1 MDR tox inactive, KB-3-1 tox inactive, MCF10A rereplic -14%, ELG1 DNA repair inconclusive and SW480 rereplic 3%.
`CCc1ccc(OCC(=O)OC2CCS(=O)(=O)C2)cc1` (stereo unspecified) gave KB-V1 MDR tox inactive, KB-3-1 tox inactive, MCF10A rereplic -8%, ELG1 DNA repair 10% and SW480 rereplic -4%.
`COc1cc(C2Sc3ccccc3NC3=C2C(=O)OC3)cc(OC)c1OC` (stereo unspecified) gave KB-V1 MDR tox inactive, KB-3-1 tox 23µM*, MCF10A rereplic inconclusive, ELG1 DNA repair -10% and SW480 rereplic inconclusive.
`CC(C)[C@@H]1Cc2[nH]c(=O)[nH]c(=O)c2[C@H](C)O1` gave KB-V1 MDR tox 18µM* and KB-3-1 tox inconclusive.
`COC(=O)c1c(NC(=O)CN2CCN(C(=O)c3ccco3)CC2)c2c(C)cccc2n1C` gave KB-V1 MDR tox inactive, KB-3-1 tox inactive, MCF10A rereplic 1%, ELG1 DNA repair inconclusive and SW480 rereplic -5%.
CCN1CCN(C2=C(NS(=O)(=O)c3ccc(C)cc3)C(=O)c3ccccc3C2=O)CC1 was read as KB-V1 MDR tox inconclusive, KB-3-1 tox inconclusive, MCF10A rereplic 12%, ELG1 DNA repair -7% and SW480 rereplic 21µM*.
For CCCC(=O)N1CCC1(C)C(=O)Nc1ccc2nccnc2c1 (stereo unspecified) the results were KB-V1 MDR tox inactive and KB-3-1 tox inactive.
`CCOC(=S)SCC(=O)Nc1nc(-c2ccc(Br)cc2)cs1` gave KB-V1 MDR tox 5.8µM*, KB-3-1 tox 5.2µM*, MCF10A rereplic 8.2µM*, ELG1 DNA repair inconclusive and SW480 rereplic inconclusive.
Screening O=c1cc(-c2ccccc2[N+](=O)[O-])oc2ccccc12 returned KB-V1 MDR tox 15µM*, KB-3-1 tox inactive, MCF10A rereplic 5.2µM*, ELG1 DNA repair -6% and SW480 rereplic inconclusive.
C=C1C(=O)C2=CC1CCC(=O)C1(C)CCC(OC(C)=O)C(C)(C)C1CC2O (stereo unspecified) was read as KB-V1 MDR tox 6.5µM*, KB-3-1 tox 8.2µM*, MCF10A rereplic 9.2µM* and SW480 rereplic 2.1µM*.
For CCCc1cc(=O)[nH]c(SCC(=O)c2cc(C)n(CC(F)(F)F)c2C)n1 the results were KB-V1 MDR tox 16µM*, KB-3-1 tox inactive, MCF10A rereplic 21%, ELG1 DNA repair 5% and SW480 rereplic -5%.
CCOc1ccc(N2C(=O)CC(Sc3nc(CC(C)C)ccc3C#N)C2=O)cc1 (stereo unspecified) was read as KB-V1 MDR tox inactive, KB-3-1 tox inactive, MCF10A rereplic inconclusive, ELG1 DNA repair 2% and SW480 rereplic 5.8µM*.
CCOC(=O)c1c(NC(=O)CSc2nc3ccccc3[nH]2)sc2c1CC(C)(C)NC2(C)C was read as KB-V1 MDR tox inactive, KB-3-1 tox inconclusive, MCF10A rereplic inconclusive, ELG1 DNA repair inconclusive and SW480 rereplic 16µM*.
`Cc1c(NC(=S)/C=C2\N(C)c3ccccc3C2(C)C)c(=O)n(-c2ccccc2)n1C` gave KB-V1 MDR tox 23µM*, KB-3-1 tox inactive, MCF10A rereplic 2%, ELG1 DNA repair -21% and SW480 rereplic 3%.
For COc1ccc(C(=O)Nc2nnc(SCc3cc(=O)c4cc(C)ccc4[nH]3)s2)cc1OC the results were KB-V1 MDR tox inactive and KB-3-1 tox inactive.
CCCCCc1c(C)nc(SCC(=O)O)[nH]c1=O was read as KB-V1 MDR tox inactive, KB-3-1 tox inactive, MCF10A rereplic -3%, ELG1 DNA repair 9% and SW480 rereplic -6%.
CN(CCO)C1=NS(=O)(=O)c2cc([N+](=O)[O-])ccc21 was read as KB-V1 MDR tox inactive, KB-3-1 tox inactive, MCF10A rereplic inconclusive, ELG1 DNA repair inconclusive and SW480 rereplic inconclusive.
For Cn1c(=O)n(C)c2cc([N+](=O)[O-])c(N3CCN(S(C)(=O)=O)CC3)cc21 the results were KB-V1 MDR tox inactive, KB-3-1 tox inactive, MCF10A rereplic 3%, ELG1 DNA repair -5% and SW480 rereplic -7%.
For COc1cc(-c2c(-c3cc(OC)c(OC)c(OC)c3)noc2C)ccc1F the results were KB-V1 MDR tox 0.41µM*, KB-3-1 tox 0.33µM*!, MCF10A rereplic inconclusive, ELG1 DNA repair inconclusive and SW480 rereplic 1.3µM*.
Screening COc1ccccc1CCC(=O)N(CCC1=CCCCC1)c1c(N)n(Cc2ccccc2)c(=O)[nH]c1=O returned KB-V1 MDR tox inactive, KB-3-1 tox inactive, MCF10A rereplic 14%, ELG1 DNA repair 2% and SW480 rereplic inconclusive.
`O=[N+]([O-])c1ccc(N2CCN(S(=O)(=O)c3ccccc3)CC2)c2cccnc12` gave KB-V1 MDR tox 8.2µM*, KB-3-1 tox inactive, MCF10A rereplic 5%[9.22 µM], ELG1 DNA repair inconclusive and SW480 rereplic 4%.
